# Assay results published in ChEMBL document CHEMBL3988442, “University of Dundee, Small-Polar-MMV Screening Library” (2021).
# For part of these data: Entries with a potency or affinity are not part of this list.
# Key:
# Set-up in all cases: scale not given: direction of the effect not stated beside the values
# [1] = biological target: Protein translocase subunit SecA (Escherichia coli (strain K12)) (UniProt P10408); assay: Assay to Identify E. coli SecA ATPase Inhibitors; type: functional; details: 30 µM
# [2] = biological target: T1, Ubiquitin-activating enzyme e1, putative (Leishmania donovani (strain BPK282A1)) (UniProt E9BSI1); assay: Leishmania donovani Ubiquitin Activating Enzyme (LdE1); type: functional; details: 30 µM
# T1 sequence (whole entry): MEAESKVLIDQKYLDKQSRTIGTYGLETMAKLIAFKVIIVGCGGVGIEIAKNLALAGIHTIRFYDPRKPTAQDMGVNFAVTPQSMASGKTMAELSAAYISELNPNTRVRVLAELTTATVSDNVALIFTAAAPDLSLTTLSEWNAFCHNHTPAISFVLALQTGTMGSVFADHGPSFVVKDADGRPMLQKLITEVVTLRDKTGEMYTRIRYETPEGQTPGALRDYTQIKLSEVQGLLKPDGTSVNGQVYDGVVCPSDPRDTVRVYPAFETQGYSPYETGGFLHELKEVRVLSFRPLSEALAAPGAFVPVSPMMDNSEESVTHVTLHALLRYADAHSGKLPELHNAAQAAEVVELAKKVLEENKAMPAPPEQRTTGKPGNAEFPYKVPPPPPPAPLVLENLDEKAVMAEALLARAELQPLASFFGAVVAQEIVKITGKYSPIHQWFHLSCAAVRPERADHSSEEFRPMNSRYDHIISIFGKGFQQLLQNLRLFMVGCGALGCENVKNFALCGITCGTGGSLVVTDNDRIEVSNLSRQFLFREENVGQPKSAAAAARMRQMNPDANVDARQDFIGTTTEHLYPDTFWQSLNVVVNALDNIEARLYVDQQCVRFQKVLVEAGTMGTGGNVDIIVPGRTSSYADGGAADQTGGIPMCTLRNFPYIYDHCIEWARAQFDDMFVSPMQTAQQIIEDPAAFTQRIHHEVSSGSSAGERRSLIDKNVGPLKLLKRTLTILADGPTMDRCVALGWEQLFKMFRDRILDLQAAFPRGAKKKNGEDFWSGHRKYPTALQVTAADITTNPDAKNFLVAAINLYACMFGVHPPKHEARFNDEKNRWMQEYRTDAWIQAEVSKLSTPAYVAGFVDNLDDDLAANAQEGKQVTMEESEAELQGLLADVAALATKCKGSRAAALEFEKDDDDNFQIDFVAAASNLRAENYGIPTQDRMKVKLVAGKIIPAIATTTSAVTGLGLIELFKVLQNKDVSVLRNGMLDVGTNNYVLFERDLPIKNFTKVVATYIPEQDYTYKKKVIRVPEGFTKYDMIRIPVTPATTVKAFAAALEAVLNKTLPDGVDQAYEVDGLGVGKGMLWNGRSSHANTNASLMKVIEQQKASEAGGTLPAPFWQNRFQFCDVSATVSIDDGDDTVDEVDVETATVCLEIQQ
# [3] = biological target: AMP-activated protein kinase, AMPK (Homo sapiens) (UniProt P54646+O43741+P54619+Q9UGJ0+Q9Y478+Q13131+Q9UGI9); assay: AMP-dependent Kinase enzyme assay. An in vitro enzyme assay that detects ADP turnover that is directly proportional to AMPK activity. This uses naive AMPK that is activated during the assay with MK-8722; type: functional; details: 30 µM
# [4] = biological target: Sialic acid-binding Ig-like lectin 9 (Homo sapiens) (UniProt Q9Y336); assay: Hs-Siglec9 ALPHAscreen SOP 20170721; details: 10 µM
# [5] = tested on: Trypanosoma cruzi; assay: Trypanosoma cruzi phosphomannomutase and mannose-1-phosphate guanylyltransferase assay; type: functional; details: 10 µM
# [6] = biological target: T2, Arginase-2, mitochondrial (Homo sapiens) (UniProt P78540); assay: in vitro enzyme assay to detect the production of urea directly proportional to the activity of Arginase II; type: functional; details: 33.3 µM; also: in the data most compounds retested in dose-response had high values
# T2 sequence (whole entry): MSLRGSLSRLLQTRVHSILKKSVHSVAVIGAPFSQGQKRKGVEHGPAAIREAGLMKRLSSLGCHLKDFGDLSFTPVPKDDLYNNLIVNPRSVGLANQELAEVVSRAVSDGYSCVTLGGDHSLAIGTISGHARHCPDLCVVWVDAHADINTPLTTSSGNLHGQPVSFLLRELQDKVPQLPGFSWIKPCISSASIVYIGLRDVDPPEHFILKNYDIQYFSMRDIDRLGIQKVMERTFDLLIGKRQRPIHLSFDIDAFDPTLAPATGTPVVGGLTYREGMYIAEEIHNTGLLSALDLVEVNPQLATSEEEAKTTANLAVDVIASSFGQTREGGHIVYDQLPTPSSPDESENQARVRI
# [7] = biological target: T3, Proteasome subunit beta (Trypanosoma cruzi) (UniProt O96673); assay: Trypanosoma cruzi proteasome chymotrypsin-like activity (TcProtChymo) assay.; also: in the data most compounds retested in dose-response had high values; type: functional; details: 9.37 µM
# T3 sequence (whole entry): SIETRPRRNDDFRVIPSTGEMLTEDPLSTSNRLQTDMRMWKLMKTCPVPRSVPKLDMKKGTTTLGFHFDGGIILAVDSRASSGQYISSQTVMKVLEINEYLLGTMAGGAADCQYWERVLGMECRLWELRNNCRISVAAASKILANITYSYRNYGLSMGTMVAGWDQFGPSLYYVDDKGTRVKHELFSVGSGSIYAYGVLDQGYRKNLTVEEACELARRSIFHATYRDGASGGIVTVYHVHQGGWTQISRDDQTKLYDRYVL
# [8] = organism: Homo sapiens; assay: To identify inhibition of the IFN signalling (Jak-Stat) pathway via expression of an eGFP reporter gene under the control of an IFN-stimulated response element (ISRE) containing MxA promoter.; type: functional; details: 30 µM
# [9] = biological target: T4, Tyrosyl-tRNA synthetase, putative (Trypanosoma cruzi (strain CL Brener)) (UniProt Q4DSP6); assay: Trypanosoma cruzi tyrosyl tRNA synthetase (TcYRS) _High Tyrosine SOP; type: functional; details: 30 µM; also: in the data most compounds retested in dose-response had high values
# T4 sequence (whole entry): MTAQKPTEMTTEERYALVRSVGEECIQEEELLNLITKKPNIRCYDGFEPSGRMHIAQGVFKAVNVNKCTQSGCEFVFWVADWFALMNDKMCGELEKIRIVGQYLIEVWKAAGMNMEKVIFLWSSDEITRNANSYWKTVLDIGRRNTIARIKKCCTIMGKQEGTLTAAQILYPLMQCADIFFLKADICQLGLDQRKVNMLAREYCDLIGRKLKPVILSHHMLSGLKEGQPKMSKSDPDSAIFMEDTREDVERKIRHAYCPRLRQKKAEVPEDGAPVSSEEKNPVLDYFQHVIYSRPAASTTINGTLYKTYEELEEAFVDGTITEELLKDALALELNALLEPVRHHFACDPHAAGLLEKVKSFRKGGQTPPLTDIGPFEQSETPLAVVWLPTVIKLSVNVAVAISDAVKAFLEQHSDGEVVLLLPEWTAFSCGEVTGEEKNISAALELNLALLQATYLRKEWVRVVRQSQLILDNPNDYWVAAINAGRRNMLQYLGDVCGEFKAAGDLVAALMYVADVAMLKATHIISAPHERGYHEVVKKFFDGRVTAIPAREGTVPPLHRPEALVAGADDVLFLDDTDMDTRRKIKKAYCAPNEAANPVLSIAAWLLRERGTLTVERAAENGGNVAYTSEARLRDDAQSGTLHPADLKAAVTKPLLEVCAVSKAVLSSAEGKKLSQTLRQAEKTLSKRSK
# [10] = biological target: T4, Tyrosyl-tRNA synthetase, putative (Trypanosoma cruzi (strain CL Brener)); assay: Trypanosoma cruzi tyrosyl tRNA synthetase (TcYRS) SOP; type: functional; details: 30 µM
# [11] = biological target: Chromo domain-containing protein 1 (Saccharomyces cerevisiae (strain ATCC 204508 / S288c) (Baker's yeast)) (UniProt P32657); assay: ScCHD-1 Enzyme Inhibition Assay; type: functional; details: 30 µM; also: in the data most compounds retested in dose-response had high values
# Sequence of Chromo domain-containing protein 1 (Saccharomyces cerevisiae (strain ATCC 204508 / S288c) (Baker's yeast)) (P32657 whole entry, the tested form may be a part): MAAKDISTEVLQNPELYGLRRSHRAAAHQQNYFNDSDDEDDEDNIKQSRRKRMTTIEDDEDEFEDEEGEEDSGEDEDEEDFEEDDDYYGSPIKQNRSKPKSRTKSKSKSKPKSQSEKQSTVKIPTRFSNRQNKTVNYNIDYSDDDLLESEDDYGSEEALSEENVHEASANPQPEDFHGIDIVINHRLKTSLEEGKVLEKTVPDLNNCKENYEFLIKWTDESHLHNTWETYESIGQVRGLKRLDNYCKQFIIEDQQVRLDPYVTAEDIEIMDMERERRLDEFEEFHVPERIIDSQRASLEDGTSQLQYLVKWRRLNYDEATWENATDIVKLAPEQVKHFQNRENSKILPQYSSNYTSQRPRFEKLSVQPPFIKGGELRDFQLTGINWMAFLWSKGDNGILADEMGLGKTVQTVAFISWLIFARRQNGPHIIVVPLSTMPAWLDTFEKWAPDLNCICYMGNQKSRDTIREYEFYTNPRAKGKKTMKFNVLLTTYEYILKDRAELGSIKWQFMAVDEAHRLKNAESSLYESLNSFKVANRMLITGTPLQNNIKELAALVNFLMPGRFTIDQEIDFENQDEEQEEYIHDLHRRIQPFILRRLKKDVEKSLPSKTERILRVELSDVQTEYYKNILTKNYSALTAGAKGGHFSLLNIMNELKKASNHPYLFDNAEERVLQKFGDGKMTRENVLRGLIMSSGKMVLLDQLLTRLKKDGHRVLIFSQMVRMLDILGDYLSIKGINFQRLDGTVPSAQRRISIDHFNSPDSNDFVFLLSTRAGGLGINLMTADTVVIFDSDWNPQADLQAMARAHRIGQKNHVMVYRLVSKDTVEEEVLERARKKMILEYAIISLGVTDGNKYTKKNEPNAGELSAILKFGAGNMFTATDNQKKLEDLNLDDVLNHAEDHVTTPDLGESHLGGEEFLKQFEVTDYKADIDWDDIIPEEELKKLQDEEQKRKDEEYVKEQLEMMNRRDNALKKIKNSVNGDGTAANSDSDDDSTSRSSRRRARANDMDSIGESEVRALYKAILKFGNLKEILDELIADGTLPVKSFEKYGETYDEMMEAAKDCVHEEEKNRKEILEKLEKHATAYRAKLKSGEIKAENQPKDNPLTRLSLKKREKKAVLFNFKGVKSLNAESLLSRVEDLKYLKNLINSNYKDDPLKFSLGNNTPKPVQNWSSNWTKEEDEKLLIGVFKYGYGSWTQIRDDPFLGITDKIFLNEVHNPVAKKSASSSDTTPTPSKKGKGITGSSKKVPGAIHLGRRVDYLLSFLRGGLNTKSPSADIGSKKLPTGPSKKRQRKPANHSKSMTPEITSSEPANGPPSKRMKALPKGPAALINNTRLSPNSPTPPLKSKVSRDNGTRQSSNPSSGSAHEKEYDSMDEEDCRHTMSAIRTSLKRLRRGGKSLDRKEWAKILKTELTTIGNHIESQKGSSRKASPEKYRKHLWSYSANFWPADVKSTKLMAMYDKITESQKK
# Sequence of Sialic acid-binding Ig-like lectin 9 (Homo sapiens) (Q9Y336 whole entry): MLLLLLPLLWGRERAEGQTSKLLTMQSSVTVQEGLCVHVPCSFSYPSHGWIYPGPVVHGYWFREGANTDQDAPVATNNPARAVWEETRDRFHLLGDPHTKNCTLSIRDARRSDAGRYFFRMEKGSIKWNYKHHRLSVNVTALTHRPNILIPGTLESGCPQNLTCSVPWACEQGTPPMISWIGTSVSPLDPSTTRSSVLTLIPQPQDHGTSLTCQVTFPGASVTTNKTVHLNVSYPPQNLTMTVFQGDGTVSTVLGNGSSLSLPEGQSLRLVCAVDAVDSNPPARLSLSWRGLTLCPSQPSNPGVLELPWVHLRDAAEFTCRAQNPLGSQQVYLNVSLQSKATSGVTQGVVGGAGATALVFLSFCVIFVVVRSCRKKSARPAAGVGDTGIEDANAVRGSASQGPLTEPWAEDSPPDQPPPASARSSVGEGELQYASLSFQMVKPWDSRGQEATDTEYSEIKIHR
# Sequence of Protein translocase subunit SecA (Escherichia coli (strain K12)) (P10408 whole entry): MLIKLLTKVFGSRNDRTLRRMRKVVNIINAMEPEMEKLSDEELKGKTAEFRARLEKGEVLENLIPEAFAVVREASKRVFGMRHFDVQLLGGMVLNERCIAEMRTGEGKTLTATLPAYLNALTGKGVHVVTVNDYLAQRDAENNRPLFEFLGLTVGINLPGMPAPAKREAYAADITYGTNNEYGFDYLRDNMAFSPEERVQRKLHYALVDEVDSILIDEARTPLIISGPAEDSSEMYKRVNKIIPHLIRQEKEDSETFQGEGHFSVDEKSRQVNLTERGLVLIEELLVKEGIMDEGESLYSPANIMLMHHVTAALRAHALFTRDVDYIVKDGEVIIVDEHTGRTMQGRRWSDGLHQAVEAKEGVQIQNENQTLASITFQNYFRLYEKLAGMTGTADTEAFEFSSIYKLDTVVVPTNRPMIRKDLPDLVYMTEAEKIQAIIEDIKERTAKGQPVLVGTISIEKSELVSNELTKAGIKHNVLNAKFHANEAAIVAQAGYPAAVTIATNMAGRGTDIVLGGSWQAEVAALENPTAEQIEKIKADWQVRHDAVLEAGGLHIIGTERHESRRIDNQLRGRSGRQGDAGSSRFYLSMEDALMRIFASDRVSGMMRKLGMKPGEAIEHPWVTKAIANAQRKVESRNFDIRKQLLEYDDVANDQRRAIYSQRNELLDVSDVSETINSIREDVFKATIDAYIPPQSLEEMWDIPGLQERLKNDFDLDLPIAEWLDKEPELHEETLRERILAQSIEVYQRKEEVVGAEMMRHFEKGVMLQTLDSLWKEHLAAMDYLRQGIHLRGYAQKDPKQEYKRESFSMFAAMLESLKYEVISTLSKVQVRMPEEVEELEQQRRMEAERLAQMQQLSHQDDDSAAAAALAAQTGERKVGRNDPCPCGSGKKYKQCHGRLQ
Compound,Percent Effect [1],Percent Effect [2],Percent Effect [3],Percent Effect [4],Percent Effect [5],Percent Effect [6],Percent Effect [7],Percent Effect [8],Percent Effect [9],Percent Effect [10],Percent Effect [11]
COc1cccc(CC2CN(C3CCN(C(C)=O)CC3)CCO2)c1 (stereo unspecified),-1.38%,-7.79%,2.17%,2.19%,-1.87%,-2.76%,-0.499%,-4.71%,2.15%,3.7%,1.6%
CC(C)N1CCC(N2CCN(C3CCC3)CC2CCO)CC1 (stereo unspecified),-2.22%,1.39%,-21.6%,12%,5.73%,20.8%,-1.75%,-10.3%,2.1%,5.13%,0.447%
Cc1ccccc1CS(=O)(=O)CC(=O)NC1CCCCNC1=O (stereo unspecified),-5.33%,18.2%,-2.46%,11%,4.87%,-4.98%,8.62%,11%,4.85%,21.9%,-8.24%
CCc1c(C)nc2n(c1=O)CC(C(=O)Nc1nccs1)CS2 (stereo unspecified),-7.87%,13%,-4.33%,-3.77%,5.62%,5.81%,7.31%,4.32%,3.17%,14.1%,-7.44%
CC(C)c1nc2c(n1C)CCN(CC(=O)Nc1ccc(Cl)cn1)C2,-1.64%,15.6%,1.07%,6.83%,0.686%,-2.32%,19.8%,6.83%,4.76%,21.2%,-21.7%
Cc1ccc(CN2CCc3ncnc(C4CCOC4)c3CC2)s1 (stereo unspecified),1.24%,10.7%,1.52%,6.88%,-2.51%,-41.4%,5.98%,18.1%,5.21%,25%,-6.72%
CC(C)NC(=O)c1ccc2c(c1)nc1n2CCN(C(C)C)C1,-0.173%,4%,2.97%,4.16%,-5.11%,-13.2%,19.2%,-1.16%,6.35%,7.69%,-10.7%
O=C1CCC2(CCN(Cc3cc(F)cc(F)c3)CC2)CN1CCO,-6.11%,4.17%,-0.613%,0.944%,1.85%,-24.7%,9.12%,-8.34%,3.16%,10.3%,-0.52%
COCCNC(=O)C(C)n1cc(Br)cn1 (stereo unspecified),-3.71%,5.2%,1.52%,7.73%,0.492%,-2.76%,13.1%,5.02%,9.68%,16.1%,135%
O=C(NCC1CC1)[C@H]1C[C@@H]2CCN(Cc3nccs3)C[C@@H]2O1,-2.59%,8.11%,5.76%,-2.2%,4.4%,-2.23%,20.7%,17.8%,8.65%,15.4%,2.01%
CC1CN(C)c2ccccc2CN1C(=O)c1ccncc1 (stereo unspecified),-2.73%,13.7%,4.78%,21.6%,3.53%,32.3%,8.87%,1.93%,2.15%,5%,-3%
Cc1cnc(CNC(=O)NCc2cccnc2N(C)C)s1,-3.06%,-2.6%,1.02%,13.8%,-2.43%,2.85%,-5.07%,5.66%,0%,7.32%,2.89%
COCCN1CCc2cc(C(=O)N(C)C)c(NC(C)C)nc2CC1,-0.676%,8.11%,-3.33%,-5.3%,-2.25%,0.248%,0.429%,-3.78%,-10.8%,3.7%,-3.16%
Cc1ccccc1CCNC(=O)C1CC(=O)N(CC(F)(F)F)C1 (stereo unspecified),-3.95%,24.3%,-20.9%,-4.07%,1.42%,-21.2%,10.1%,25.2%,5.42%,18.5%,-11.1%
COc1ccccc1OCc1cc(C(=O)N2CC=CC2C(C)C)n[nH]1 (stereo unspecified),0.254%,1.39%,-2.81%,9.42%,2.82%,8.83%,11.9%,-13.9%,5.26%,7.69%,-2.27%
Cc1ccc(NC2CCN(C(=O)c3cc[nH]n3)CC2)nn1,-0.868%,0%,8.84%,3.52%,-3.01%,1.53%,10.7%,-13.4%,-0.49%,-2.44%,7.64%
CCCc1nc(N2Cc3cnn(Cc4ccc(F)cc4)c3C2)no1,-3.65%,5.33%,7.03%,2.42%,-2.04%,2.6%,14.1%,19.7%,4.92%,11.1%,-7.25%
CN(C)C(=O)Cc1nc(CN2CCOC(Cn3cccn3)C2)cs1 (stereo unspecified),1.53%,0%,-0.58%,-0.357%,-1.46%,0%,10.6%,-2.04%,0%,0%,1.28%
Cn1cc(CCNC(=O)CCc2ccc3c(c2)OCO3)cn1,-0.341%,16.2%,0.891%,13.4%,-9.75%,3.88%,13.3%,8.13%,1.98%,13.4%,-6.68%
O=C(NCCOc1ccc2c(c1)OCO2)C1CC(=O)N(CC2CC2)C1 (stereo unspecified),-2.83%,18.4%,1.65%,-9.9%,6.82%,0%,9.56%,-20.7%,6.4%,23.5%,-7.44%
O=C(c1ccc(Cl)o1)N1CCCN(Cc2cscn2)CC1,-5.01%,15.6%,-7.43%,-4.3%,4.02%,-2.74%,16.1%,0.576%,6.67%,14.1%,-17.3%
